Measurements reported in PubChem BioAssay AID488789 (Broad Institute, 2010).
Measured potencies and affinities stand elsewhere. Records with an inconclusive call do not appear. Activity calls are given as the source filed them.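 How the source made its calls: active means samples whose fitted half-maximal inhibition concentration is no more than ten times the top valid dose tested; inconclusive means flat response between -70 and -30, or invalid curve fit; inactive means flat within 30 of zero, potency above limit, or signal rising.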

molecular target: Trypsin (Sus scrofa) (UniProt P00761); assay: porcine trypsin inhibitors, dose response, selectivity assay for Rce1 protease inhibitor project, biochemical, quenched peptide fluorescence, cherry-pick (AID 488789); conditions: quenched peptide cleavage fluorescence; series mostly up to 10 µM; activity change, negative = inhibition: at the top concentration
Sequence (P00761 whole entry, looked up): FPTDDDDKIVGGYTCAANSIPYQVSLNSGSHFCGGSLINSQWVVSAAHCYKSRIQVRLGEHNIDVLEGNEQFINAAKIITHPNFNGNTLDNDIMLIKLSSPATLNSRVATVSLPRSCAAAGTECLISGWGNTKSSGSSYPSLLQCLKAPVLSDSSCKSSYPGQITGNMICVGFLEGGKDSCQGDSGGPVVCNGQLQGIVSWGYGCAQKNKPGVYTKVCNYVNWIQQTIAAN

Activity change, negative = inhibition, inactive:
CCN(CC)CCCN(Cc1cc2cc3c(cc2[nH]c1=O)OCO3)C(=S)NCCCN(C)C -25%
CCOc1ccc(-c2c(C(=O)N/N=C/c3cccs3)nnn2-c2nonc2N)cc1 -4.32%
CSc1ccc(/C=C/C(=O)OCC(=O)NC(C)C)cc1 3.28%
CCO[C@H]1OC(C(=O)Nc2ccccc2)=C[C@@H](c2csc3ccccc23)[C@@H]1CCCO 1.83%
Cn1c(=O)c(C(=O)NCCO)c(O)c2ccccc21 -1.13%
O=C(Nc1cccc2ncccc12)c1cccnc1 -0.86%
CC(C)C[C@H](NC(=O)c1nc[nH]c1C(=O)N1CCNCC1)C(=O)OCc1ccccc1 6.55%
Cc1cc(NS(=O)(=O)c2ccccc2)c([N+](=O)[O-])cc1C -5.69%
COc1ccc(-c2cc(C(=O)N3CCN(c4ccccc4)CC3)c3ccccc3n2)cc1 -3.79%
CN(C)CC(C)(C)CNC(=S)NCc1ccc2c(c1)OCO2 17.4%
CCN(Cc1ccccc1)S(=O)(=O)c1ccc(C(=O)N(CCCN(C)C)c2nc3cc(C)cc(C)c3s2)cc1 1.82%
CNC(=S)N/N=C/c1cn(Cc2c(F)cccc2Cl)c2ccccc12 -10.5%
NC(=O)[C@H]1CC2(CC(c3cccc(NC(=O)COc4ccc(Cl)cc4)c3)=NO2)CN1C(=O)C(c1ccccc1)c1ccccc1 (some centres not stated) 8.16%
CC(=O)OC1CCC2(C)C(COc3ccc4ccc(=O)oc4c3)C(C)(O)CCC2C1(C)C (configuration not stated) -6.54%
Cc1cccc(NS(=O)(=O)c2ccc(C)c(C(=O)OCC(=O)Nc3cc(C)on3)c2)c1 1.4%
COc1ccc(C2c3c(ncn(CCCO)c3=N)Oc3ccc4ccccc4c32)cc1 (configuration not stated) 0.00832%
COCc1cc(C)n(CC(=O)NCc2ccccc2)c(=O)c1C#N 3.18%
CC(=O)N[C@@H](C)c1nc2ccccc2n1CCCN1CCN(c2nc(-c3ccc(C)cc3)cs2)CC1 2.36%
CN1C(=O)/C(=C/c2cccc(Cl)c2)Sc2ccc(C(=O)N3CCOCC3)cc21 12.6%
CC(=O)c1c(C)[nH]c(C(=O)OCc2ccc(Br)cc2)c1C 3.12%
O=C(c1cc(-c2ccccc2)nc2ccccc12)N1CCN(c2ccccn2)CC1 0.77%
CCCCCCCCNC(C)C(O)c1ccc(SC(C)C)cc1 (configuration not stated) 3.86%
O=C(O)CCc1ccc(-c2cccs2)n1Cc1ccco1 16.1%
O=C(C(Cc1ccccc1)N1C(=O)c2ccccc2C1=O)N1c2ccccc2CCc2ccccc21 (configuration not stated) 1.44%
COc1ccc(-n2nc(C(=O)NCC(=O)N3CCC(C)CC3)c3ccccc3c2=O)cc1 3.6%
O=S(=O)(CC(CN1CCOCC1)N1CCOCC1)c1ccccc1 (configuration not stated) 1.85%
Cc1ccc(C(=O)c2c3ccccc3[n+]([O-])n2CCO)cc1 -5.98%
COc1ccc(S(=O)(=O)N(CC(=O)N2CCCC2)Cc2ccccc2)cc1 2.3%
COC(=O)CSc1nc(N)c2c3c(sc2n1)C(c1ccccc1)SC(c1ccccc1)C3 (configuration not stated) 1.29%
CC1Oc2ccccc2C=C1/C=N/NC(=O)[C@@H](C)NC(=O)OC(C)(C)C (some centres not stated) 1.9%
O=C(NCCc1c[nH]c2ccccc12)OCCSS(=O)(=O)O -8.16%
COc1cc(-c2nc3ccccn3c2/N=C/c2ccccc2)ccc1O -1.21%
CC(=O)OCC(=O)[C@@]12OC3(CCCC3)O[C@@H]1C[C@H]1[C@@H]3CCC4=CC(=O)C=C[C@]4(C)[C@@]3(F)[C@@H](O)C[C@@]12C 17.7%
CCCOc1ccc(-c2c(C(=O)N/N=C/c3cccs3)nnn2-c2nonc2N)cc1 21.4%
Cc1ccc2c(c1)sc[n+]2Cc1ccccc1 3.87%
CCOC(=O)C[C@H]1c2ccccc2S(=O)(=O)N1Cc1cc(OC)c(OC)c(OC)c1 -8.57%
CCN(CC)CCN(Cc1cc2cc3c(cc2[nH]c1=O)OCO3)C(=S)NCc1ccco1 49.4%
